# High-throughput results deposited in PubChem by several laboratories.
# FAS TE block: FAS thioesterase domain inhibitors, primary screen, biochemical, fluorescence intensity, uHTS; inhibition, % at 15 µM; actives 0.67% (n = 360,000); recombinant FAS-TE, OMFH fluorogenic substrate, fluorescence endpoint; Fatty acid synthase (Homo sapiens), P49327;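 active = compounds whose normalised, plate-corrected inhibition of enzyme fluorescence in the single-dose primary screen is 50% or more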;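 also: 0% = DMSO with enzyme and 100% = substrate without enzyme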
# GRIN3A LBD mod: binders of NR3A ligand-binding domain, primary screen, biophysical, differential scanning fluorimetry, uHTS. Glutamate receptor ionotropic, NMDA 3A (GRIN3A) ligand-binding domain. NR3A LBD differential scanning fluorimetry, Tm shift; 0% = protein alone, 100% = glycine-bound protein. Tm shift relative to glycine control, % at 25 µM. actives 2.5% (n = 340,000);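 active = melting temperature shift of at least 10% of the positive control shift, at one fixed dose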
# ADAM10 inh: human ADAM10 inhibitors, primary screen, biochemical, QFRET, HTS; Disintegrin and metalloproteinase domain-containing protein 10 (Homo sapiens), O14672; recombinant ADAM10, EDANS/DABCYL FRET peptide cleavage, 3 h; inhibition, % at 7 µM; actives 0.62% (n = 370,000); AID 720582, 2013;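 active = inhibition above a per-campaign cutoff equal to the mean of compounds falling between control-based bounds plus 3 SD, cut at about 20% in these data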;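 also: 0% = DMSO wells while the 100% control is not disclosed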
# proKLK7 act: proKLK7 zymogen activators, primary screen, biochemical, fluorescence intensity | Kallikrein-7 (Homo sapiens), P49862 | purified proKLK7, EDANS-DABCYL substrate fluorescence; 100% is mature enzyme control, 0% vehicle | activation, % at 7 µM | actives 0.9% (n = 370,000) | AID 652039, 2013;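 active = activation above the mean of all tested compounds plus 3 SD, computed per campaign excluding outliers beyond control limits, cut at about 13% in these data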
# ADAM17 inh: ADAM17 inhibitors, primary screen, biochemical, QFRET; inhibition, % at 6.95 µM; recombinant ADAM17, EDANS/DABCYL FRET peptide cleavage; actives 0.83% (n = 370,000); Disintegrin and metalloproteinase domain-containing protein 17 (Homo sapiens), P78536;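 active = inhibition above the mean of compounds lying between control limits plus 3 SD, set per campaign, cut at about 8.5% in these data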;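 also: 0% = DMSO-only wells as the low control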
# Target sequence (P78536 215-824 limits assumed): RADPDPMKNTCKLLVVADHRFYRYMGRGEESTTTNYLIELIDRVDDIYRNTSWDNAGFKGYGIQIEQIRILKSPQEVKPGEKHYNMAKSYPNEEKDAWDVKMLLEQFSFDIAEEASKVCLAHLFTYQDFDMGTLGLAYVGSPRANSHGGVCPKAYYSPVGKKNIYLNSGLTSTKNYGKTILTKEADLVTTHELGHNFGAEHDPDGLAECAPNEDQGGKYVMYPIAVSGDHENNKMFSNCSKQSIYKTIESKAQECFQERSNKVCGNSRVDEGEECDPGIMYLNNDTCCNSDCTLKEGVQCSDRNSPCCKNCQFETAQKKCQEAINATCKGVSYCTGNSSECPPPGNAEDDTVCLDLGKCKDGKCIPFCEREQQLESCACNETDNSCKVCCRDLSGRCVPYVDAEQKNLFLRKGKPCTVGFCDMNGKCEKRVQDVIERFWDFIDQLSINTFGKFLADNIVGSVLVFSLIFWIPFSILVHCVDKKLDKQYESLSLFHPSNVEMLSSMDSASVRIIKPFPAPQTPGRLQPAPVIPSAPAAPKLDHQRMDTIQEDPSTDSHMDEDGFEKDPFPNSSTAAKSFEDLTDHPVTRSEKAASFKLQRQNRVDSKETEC
# proKLK7 act conf: proKLK7 zymogen activators, confirmation, biochemical, fluorescence intensity, triplicate | shares compounds with proKLK7 act | purified proKLK7, EDANS-DABCYL substrate fluorescence; scaled: vehicle 0, mature enzyme 100 | activation, % at 7 µM | actives 68% (n = 3,200);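 active = activation, as change over the incubation, above the mean of all tested compounds plus 3 SD, cut at about 13% in these data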
# EDANS interfere: EDANS-DABCYL substrate optical interference, artefact control for kallikrein-7 zymogen activator project, biochemical, fluorescence intensity, high throughput; shares compounds with proKLK7 act; no enzyme, 4 h; solvent 0%, active enzyme control 100%; activation, % at 7 µM; actives 80% (n = 3,200); AID 686952, 2013;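 active = activation above the all-compound mean plus 3 SD, ignoring values outside control-based bounds, cut at about 4.8% in these data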;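 also: value is the 4 h activation minus the activation read at time zero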
# The depositor's hits bear a star; i = inactive; · = no result given. In the library only some 4.6% were active in any assay of this set; here they are far more common.
SMILES,FAS TE block,GRIN3A LBD mod,ADAM10 inh,proKLK7 act,ADAM17 inh,proKLK7 act conf,EDANS interfere
CC1CC(C)CN(c2ccc(-n3cnnn3)cc2[N+](=O)[O-])C1 (stereo not given),0.2,-2.8,1.9,0.3,1.9,·,·
O=C(O)c1cccc(-c2csc(C(O)(c3ccccc3)C(F)(F)F)n2)c1 (stereo not given),-3.3,·,-7.6,0.6,-1.4,·,·
COc1ccccc1NS(=O)(=O)c1cc(NC(=O)c2sccc2C)ccc1N1CCOCC1,30.2,-3.9,1.4,0.0,0.4,·,·
COc1ccc(-c2c(C)c3ccc(O)cc3oc2=O)cc1,-11.4,-0.1,i,82.4*,i,72.6*,83.0*
CC(=O)c1cccc(NC(=O)C2=CC(c3cccs3)=NS(=O)(=O)N2C)c1,3.7,-3.0,-1.8,0.6,0.3,·,·
CCOC(=O)C(=O)Cc1nc2ccccc2s1,-4.7,0.8,-102.0,13.4*,-28.3,3.5,5.3*
CCOC(=O)C1CCCN(C(=O)c2cc(-c3ccco3)nc3ccccc23)C1 (stereo not given),-4.8,-2.1,i,30.7*,-278.4,31.2*,33.6*
CC(Cl)C(=O)N1CCC(C(=O)NCC2COc3ccccc3O2)CC1 (stereo not given),·,·,-8.0,0.3,1.8,·,·
COCCNc1cc(C)nc2c3c(C)cc(C)nc3nn12,-3.5,-2.3,i,81.2*,i,70.5*,62.7*
O=c1cc(C(F)F)oc2c1ccc1ccccc12,-3.3,-1.1,-381.5,17.3*,-128.5,17.6*,19.5*
CC(=O)Oc1ccc2cc(-c3ccccc3)c(=O)oc2c1,-6.4,-1.6,i,216.1*,i,564.9*,570.3*
COc1ccc(-c2coc3cc(O)c(OC)cc3c2=O)cc1,-3.5,0.5,i,13.1*,-212.9,66.7*,54.2*
CC(=O)c1cc(-c2ccc(Cl)c(Cl)c2)c(=O)n2c1CCC2,·,·,-14.8,0.0,-13.5,·,·
O=C(NC(c1ccc(Cl)cc1)c1c(O)ccc2ccccc12)c1ccccc1 (stereo not given),16.7,4.1,15.8,-0.4,3.7,·,·
CCN(CC)C(=O)Cn1cc(C(=O)C(=O)Nc2ccc3c(c2)OCO3)c2ccccc21,10.2,·,10.0,57.2*,4.6,24.4*,43.9*
Brc1ccc2nc(-c3ccc(CN4CCC(c5nc6ccccc6[nH]5)CC4)cc3)c(-c3ccccc3)nc2c1,·,·,0.1,-6.5,2.6,·,·
CN1CCN(C(=O)c2ccc(-c3cccs3)s2)CC1,-0.4,8.9,i,32.5*,-303.2,6.5,5.3*
COC(=O)c1cc(S(=O)(=O)N2CCN(c3ccc(F)cc3)CC2)c[nH]1,1.1,1.8,-6.7,0.2,-4.7,·,·
CN(C)Cc1c(C(=O)N/N=C/c2ccccc2OCc2c(F)cccc2Cl)nnn1-c1nonc1N,20.4,0.8,4.5,-0.3,3.4,·,·
COC(=O)C1=C(C(=O)OC)[C@@H]2N(Cc3ccccc3)c3ccccc3[C@@]23C[C@@H](C(=O)OC)N(C(=O)c2cccs2)C3=N1,23.4,-1.2,-0.6,0.9,5.8,·,·
O=c1[nH]c(NCCCO)nc2c1C1(CCCC1)Cc1ccccc1-2,4.4,-10.6,i,12.8*,i,-43.3,-53.0
Cc1c(Cc2ccccc2)c(=O)oc2c(CN(C)C)c(O)c(Cl)cc12,-3.9,-1.0,i,48.4*,i,67.9*,67.3*
CC[C@@H]1C(c2cccc(C)c2)=NN(c2ccccc2)[C@H]1C(=O)N1CCOC1=O,16.2,-1.1,-68.0,40.9*,-17.4,55.5*,51.5*
Cc1ccc(Cn2cc(S(=O)(=O)c3ccc(Cl)cc3)c(=O)c3cc(F)ccc32)cc1,3.2,5.2,5.4,0.1,0.1,·,·
COC(=O)[C@]12C[C@H](CC(=O)NCc3cccc4ccccc34)C(=O)N(Cc3ccccc3)C1=C[C@H](C1CCCC1)O[C@@H]2C,·,·,4.9,0.6,0.6,·,·
SMILES,FAS TE block,GRIN3A LBD mod,ADAM10 inh,proKLK7 act,ADAM17 inh,proKLK7 act conf,EDANS interfere
CN(Cc1cnc2nc(N)nc(N)c2n1)c1ccc(C(=O)NC(CCC(=O)O)C(=O)O)c2ccccc12 (stereo not given),-6.1,-2.3,i,19.0*,-268.2,2.2,3.4
NC(=O)c1ccc(NC(=O)CSc2nnc(-c3ccccc3)n2-c2ccccc2)cc1,·,·,-0.1,0.4,-1.4,·,·
CC(C)(C)c1ccc(-c2nnc3n2N=C(c2ccc(Cl)cc2)CS3)cc1,·,·,-4.0,0.4,-2.3,·,·
COC(=O)[C@H](CC(C)C)N1Cc2nnn(Cc3ccccc3)c2-c2cc(F)ccc2S1(=O)=O,·,·,12.7,0.4,5.2,·,·
CCOC(=O)Cc1csc(NC(=O)NC2(C(F)(F)F)Oc3ccc(Cl)cc3O2)n1 (stereo not given),8.9,-1.5,9.4,0.0,0.5,·,·
CC(=O)COc1ccc2cc(-c3ccccc3)c(=O)oc2c1,3.1,-1.2,i,22.8*,i,57.2*,72.9*
Cc1ccnc(NC(=S)NC(=O)c2cncc(Br)c2)c1,-1.3,0.3,-18.1,12.9*,-2.9,14.4*,14.7*
O=C(NC(=S)Nc1ccc(Br)c(Cl)c1)C1CC1,23.1,-2.1,15.8,0.1,4.0,·,·
Cc1ccc(CSc2nnc(SCC(=O)N/N=C/c3c(C)nn(-c4ccccc4)c3C)s2)cc1,0.1,-5.2,7.1,0.2,3.2,·,·
CCCCN(C)Cc1c(O)ccc2c(=O)c(-c3ccccc3OC)coc12,-7.3,0.2,i,55.9*,i,65.9*,74.2*
COc1ccc(NC(=O)c2ccc3ncsc3c2)cc1,1.2,-10.2,-4.3,0.2,-1.6,·,·
COc1ccc(NC(=O)C2=CC(c3ccco3)=NS(=O)(=O)N2C)cc1,1.2,1.7,0.2,0.5,1.3,·,·
Cc1cc(N2CCN(CC(C)(C)O)C[C@@H]2C)ccc1N1CCN(Cc2ccccc2)[C@@H](C)C1,·,·,-20.9,1.0,-6.0,·,·
